Screening results as filed in PubChem.
In the library only some 4.6% were active in any assay of this set; here they are far more common.
TRHR PAM: allosterically enhances the human TRH receptor; P34981; TRHR cells, fluo-8 calcium fluorescence, EC20 TRH enhancement; enhancement, % at 2 µM; 360,000 compounds, 0.66% hits; AID 493056; in the data active = enhancement above about 30%
Target sequence (P34981 whole entry, looked up): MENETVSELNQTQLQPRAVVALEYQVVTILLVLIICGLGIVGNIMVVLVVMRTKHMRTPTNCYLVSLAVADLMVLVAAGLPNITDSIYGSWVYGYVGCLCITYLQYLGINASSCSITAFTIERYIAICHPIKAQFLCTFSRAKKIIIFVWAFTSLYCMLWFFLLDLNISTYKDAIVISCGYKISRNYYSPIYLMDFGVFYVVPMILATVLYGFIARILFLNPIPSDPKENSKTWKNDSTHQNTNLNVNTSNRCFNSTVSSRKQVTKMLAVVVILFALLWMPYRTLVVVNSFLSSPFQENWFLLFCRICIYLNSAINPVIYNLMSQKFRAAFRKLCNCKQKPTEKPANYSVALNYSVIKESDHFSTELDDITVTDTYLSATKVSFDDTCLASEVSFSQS
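Enhancer read-out: after compound pinning and an initial kinetic agonist-mode read, an EC20 of TRH (10 nM final) was injected and fluo-8 calcium signal (Ex 480/Em 530) followed at 1 s/cycle for 100 cycles in TRHR-expressing cells.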
D1 ag: activates the human D1 dopamine receptor. HEK293 T-REx D1 cells, calcium flux, agonist mode. activation, % at 2 µM. 360,000 compounds, 1% hits. AID 504660
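Inducible HEK293 T-REx D1 cells, force-coupled to calcium signalling, were plated at 4000 cells/well with tetracycline and held overnight at 30 C. After no-wash calcium dye loading, compound-evoked calcium rise over 180 s flagged agonists.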
TRHR ag: activates the human TRH receptor. P34981. TRHR cells, calcium flux fluo-8, FDSS agonist mode. activation, % at 2 µM. 360,000 compounds, 0.18% hits
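Agonist-mode FDSS calcium read (Ex 480/Em 530, 1 s cycles) in 1536-well TRHR cells with fluo-8 dye, after 10-cycle baseline and 23 nL compound addition; TRH at EC20 (10 nM final) added afterwards for the enhancer phase.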
D1 antag: antagonists of human D1 dopamine receptor; activity change, negative = inhibition, % at 10 µM; P21728; HEK293 TREx D1 cells, calcium flux, dopamine EC80; hits give low values; 360,000 compounds, 3.2% hits; AID 504652; in the data active = activity change below about -30%
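After overnight tetracycline induction at 30 C, force-coupled D1 HEK293 cells took up a no-wash calcium dye at room temperature. Compounds were added and monitored 180 s, and the response to EC80 dopamine was then recorded.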
D1 PAM: human D1 dopamine receptor positive modulation | P21728 | HEK293 TREx D1 cells, calcium flux, dopamine EC20 potentiation | potentiation, % at 10 µM | 360,000 compounds, 0.036% hits | AID 504651; in the data active = potentiation above about 30%
Of the large screens only hits and unclear results are named; the others gave an inactive call; ! = a repeat was not active. Rule as the data show it, unless noted: active = activation above about 30%; inactive = the rest.

N#Cc1cc2c(nc1SCC(=O)Nc1ccc(OC(F)(F)F)cc1)C1CCN2CC1	none
Cc1ccccc1-n1c(/C=C/c2ccc(O)cc2)nc2ccccc2c1=O	none
CC(C(=O)c1ccc2ccccc2c1)N1CCCCC1 (stereo not given)	none
CC(C)c1ccc(OCC(=O)N2CCN(CCc3ccccn3)CC2)cc1	none
COc1ccc(Cn2c(O)c(C=NCCN3CCOCC3)c(=O)[nH]c2=O)cc1	D1 antag -37.4
CC(C(=O)N1CCC2(CC1)OCCO2)C1Sc2ccccc2NC1=O (stereo not given)	TRHR PAM 35.1
COc1ccc2c(c1)/C(=C/c1cnc[nH]1)C(=O)N2	D1 antag -34
C=CCN1CCc2cccc3c2[C@H]1Cc1ccc(O)c(O)c1-3	D1 ag 31.8, D1 antag -89.7
COC(=O)C1=C(c2cccc3c2S(=O)(=O)c2ccccc2-3)C[C@@H]2CC[C@H]1N2C(=O)N1CCc2cc(OC)c(OC)cc2C1	D1 antag -47.8
Cc1ccc2[nH]c(C)c(CCNCc3ccco3)c2c1	none
COc1ccccc1N=Cc1c(O)n(C)c(=O)n(C)c1=O	D1 antag -35.4
O=[N+]([O-])c1cc(O)c(O)c([N+](=O)[O-])c1	D1 antag -40.9
COc1ccc2[nH]cc(CCN=C(N)N)c2c1	TRHR PAM 35.8
COc1ccc2c(c1)CC1(CN2C)C(=O)NC(=O)N(c2ccc(C)cc2)C1=O (stereo not given)	none
CCCCn1c(O)c(C(CC)=NCc2ccc3c(c2)OCO3)c(=O)[nH]c1=O	D1 antag -33.9
Nc1c(C(=O)Nc2ccc(Br)cc2F)sc2nc3c(cc12)N1CCC3CC1	D1 antag -32
COc1ccc(NC(=O)CN2C(=O)CN=C(c3ccccc3)c3ccccc32)c(OC)c1	none
COc1ccc(CNCCc2ccc3c(c2)OCO3)cc1Br	D1 ag 77.9
CCOC(=O)C1=C(N)OC2=C(C(=O)CC(C)(C)C2)C12C(=O)Nc1ccccc12 (stereo not given)	D1 antag -37.4
CCc1ccc(-n2nc(C)c3c2NC(=O)CSC3c2ccc(OC)cc2OC)cc1 (stereo not given)	none
O=C(Nc1ccc2c(c1)OCCO2)c1cccn(Cc2cccc(F)c2)c1=O	none (no result: D1 antag)
CCOc1ccccc1CN1C2CCC1CC(c1ccc(C)cc1)C2 (stereo not given)	D1 antag -41
COc1ccccc1-c1nn2c(=O)cc(CN3CCN(C(=O)COc4ccccc4Cl)CC3)nc2s1	none
Cc1cc(N2CCCC2)ccc1C=C(C#N)C#N	D1 ag 32.4, D1 antag -33.0
CN(C)CCNC(=O)c1cccn(Cc2cccc(C(F)(F)F)c2)c1=O	none
CCc1ccccc1NC(=O)c1cccn(Cc2ccccc2F)c1=O	none
CN1CCN(c2csc3ccc(F)cc3c2=O)CC1	none
CCOC(=O)c1ccc(NC(=O)c2cccn(Cc3ccccc3F)c2=O)cc1	none
Oc1ccc(CC2CC3CCN2CC3)cc1O (stereo not given)	none
CC[C@@H](CO)NC(=O)[C@@H]1C=C2c3cccc4c3c(cn4C)C[C@H]2N(C)C1	D1 antag -76.8!
O=C1NC(=S)N(Cc2ccco2)C(=O)/C1=C\c1cccs1	TRHR PAM 50.9
O=P(Nc1cccc(F)c1)(Oc1ccccc1F)Oc1ccccc1F	D1 antag -37.0
CC1(C)CC(CCNCc2ccc3c(c2)OCO3)(Cc2ccccc2)CCO1 (stereo not given)	D1 ag 61.4
COc1ccc(OCC(=O)N2CCN(Cc3cccc(OC)c3OC)CC2)cc1	none
CN(Cc1ccccc1)C(=O)CN1CCCC1=O	none
CCCCc1nn2c(=O)cc(COC(=O)Cc3ccccc3)nc2s1	none
O=C(Nc1cc(C(F)(F)F)cc(C(F)(F)F)c1)c1cccn(Cc2ccccc2Cl)c1=O	none
CC(c1ccc(F)cc1)n1cc(C(=O)NCc2ccc3c(c2)OCO3)nn1 (stereo not given)	D1 ag 31.0
Cc1oc2cc3oc(=O)c(CCC(=O)N4CCCCC4)c(C)c3cc2c1C	none
COc1cc(/C=C2\C(=O)NC(=O)N(c3ccccc3)C2=O)c([N+](=O)[O-])cc1OC	D1 antag -56.3
Nc1c(C(=O)Nc2ccc(Cl)c(C(F)(F)F)c2)sc2nc3c(cc12)N1CCC3CC1	none
N#Cc1cc2c(nc1SCC(=O)Nc1ccc(C(F)(F)F)cc1)C1CCN2CC1	none
Cc1ccccc1-c1nn2c(=O)cc(CN3CCN(C(=O)COc4ccccc4Cl)CC3)nc2s1	D1 antag -34.8
CCN(CC)c1ccc(/C=C2/C(=O)NC(=O)N(CC3CCCO3)C2=O)cc1 (stereo not given)	none
CCSc1nnc(NC(=O)c2cccn(Cc3ccccc3Cl)c2=O)s1	none
Cc1ccc(Cn2cccc(C(=O)Nc3ccc4c(c3)OCO4)c2=O)cc1	none (no result: D1 antag)
O=S1(=O)N(CCN2CC=C(c3c[nH]c4cc(F)ccc34)CC2)c2cccc3c2N1CCC3	D1 antag -41
COC(=O)C(O)(c1ccc(N=Cc2ccccc2O)c(C)c1)C(F)(F)F (stereo not given)	none
COCCNC(=O)Cn1cc(/C=C2\C(=O)NC(=O)N(c3ccccc3F)C2=O)c2ccccc21	none
Cc1[nH]c2ccc(OC(F)(F)F)cc2c1CCNCc1cccc([N+](=O)[O-])c1	none
CN[C@@H]1C[C@@H](c2ccc(Cl)c(Cl)c2)c2ccccc21	D1 antag -51.2
CCCN1CCC[C@H](c2cccc(O)c2)C1	none
O=C(CN1CCCC1=O)Nc1ccccc1	D1 antag -35.2
CNC(=S)N1CCn2cccc2C1c1cccnc1 (stereo not given)	D1 antag -33
COc1ccc(Cl)cc1N=Cc1c(O)n(C)c(=O)n(C)c1=O	none
O=C(c1ccc2c(c1)N(Cc1ccc(F)cc1Cl)C(=O)c1ccccc1S2)N1CCC2(CC1)OCCO2	none
Ic1ccccc1CN[C@@H]1C2CCN(CC2)[C@@H]1C(c1ccccc1)c1ccccc1	D1 ag 84, D1 antag -31
N#CC(C#N)=Cc1ccc(N2CCCC2)cc1	D1 ag 37
CCSc1nnc(NC(=O)c2cccn(Cc3ccc(Cl)cc3)c2=O)s1	D1 antag -35
c1cncc(CNC2CCCC2)c1	none
CC(C)(C)c1cc([N+](=O)[O-])cc(C(C)(C)C)c1O	D1 ag 34.2, D1 antag -35.9
Cc1cccc(-n2nc(C)c3c2NC(=O)CSC3c2ccccc2Cl)c1 (stereo not given)	none
CC(C)N1CC=C(c2c[nH]c3ccccc23)CC1	none
COc1cccc(-n2c(/C=C/c3cccc(C)c3)nc3ccccc3c2=O)c1	none
